# From PubChem BioAssay (NCI)
# The panel holds about 79,000 compounds, 15% with a hit somewhere; the sample as a whole holds those more often. Activity calls are given as the source filed them. Rule as the data show it: active = growth inhibition above about 70%; inactive = the rest.
# Columns and labels:
# [1] = NCI Yeast Anticancer Drug Screen. Data for the rad52 strain (AID 147);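 also: 0% = growth of vehicle-treated control cultures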; details: S. cerevisiae rad52 mutant growth inhibition, hits give high values
# Procedure, shortened: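 Compounds are applied to a genetically defined yeast strain lacking normal DNA damage repair, and inhibition of growth is expressed relative to cultures given vehicle only.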
# [2] = NCI Yeast Anticancer Drug Screen. Data for the rad50EPP+ strain (AID 151);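 also: 0% = growth of vehicle-treated control cultures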; details: S. cerevisiae rad50 mutant strain, hits give high values
# Procedure, shortened: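 Compounds were applied to the rad50EPP+ yeast strain, which bears a defined DNA repair alteration, and growth inhibition was determined relative to vehicle-treated cultures.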
# [3] = NCI Yeast Anticancer Drug Screen. Data for the mgt1 strain (AID 153); details: S. cerevisiae mgt1 mutant growth inhibition, hits give high values
# Procedure, shortened: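 Strain: mgt1 yeast, one of a set carrying defined DNA damage repair or cell cycle control alterations. Compound-treated growth compared with vehicle.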
# [4] = NCI Yeast Anticancer Drug Screen. Data for the rad50 strain (AID 155);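 also: 0% = growth of vehicle-only cultures of the same strain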; details: S. cerevisiae rad50 strain growth inhibition, hits give high values
# Procedure, shortened: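 Growth of the mutant yeast was measured after compound exposure and referenced to vehicle-treated cultures.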
# [5] = NCI Yeast Anticancer Drug Screen. Data for the mec2-1 strain (AID 157); details: S. cerevisiae mec2-1 strain, hits give high values
# Procedure, shortened: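 Strain: mec2-1 (DNA repair/cell cycle alteration). Compound exposure, then growth measured; inhibition expressed relative to vehicle.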
# [6] = NCI Yeast Anticancer Drug Screen. Data for the rad14 strain (AID 159);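 also: 0% = growth of vehicle-treated control cultures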; details: S. cerevisiae rad14 strain growth inhibition, hits give high values
# Procedure, shortened: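 Here, inhibition of yeast growth was measured after compound exposure, using a strain with a genetic defect in DNA damage repair and vehicle-treated cultures as the reference.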
# [7] = NCI Yeast Anticancer Drug Screen. Data for the sgs1 mgt1 strain (AID 161);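 also: 0% = growth of cultures given vehicle only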; details: S. cerevisiae sgs1 mgt1 strain, hits give high values
# Procedure, shortened: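 Genetically altered yeast, compound exposure, growth inhibition relative to vehicle.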
# [8] = NCI Yeast Anticancer Drug Screen. Data for the CLN2oe strain (AID 163);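 also: 0% = growth of vehicle-only control cultures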; details: S. cerevisiae CLN2oe strain, hits give high values
# Procedure, shortened: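 Growth of a genetically modified yeast strain is measured after compound exposure and compared with cultures given vehicle alone.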
# [9] = NCI Yeast Anticancer Drug Screen. Data for the bub3 strain (AID 167); details: S. cerevisiae bub3 mutant strain, hits give high values
# Procedure, shortened: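 Whole-cell yeast assay. The mutant strain was incubated with compounds, and growth inhibition was determined by comparison with vehicle-treated cells.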
# [10] = NCI Yeast Anticancer Drug Screen. Data for the mlh1 strain (AID 171);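 also: 0% = growth of vehicle-treated control cultures of the same strain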; details: S. cerevisiae mlh1 strain growth inhibition, hits give high values
# Procedure, shortened: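 Growth of the mutant yeast strain after compound exposure, expressed as inhibition relative to vehicle-only controls.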
# [11] = NCI Yeast Anticancer Drug Screen. Data for the sgs1 strain (AID 173);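 also: 0% = growth of vehicle-only control cultures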; details: S. cerevisiae sgs1 mutant, hits give high values
# Procedure, shortened: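 Growth of a yeast strain bearing a defined genetic alteration is measured after compound treatment. Inhibition is expressed relative to vehicle-only controls.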
# [12] = NCI Yeast Anticancer Drug Screen. Data for the mlh1 rad18 strain (AID 175); details: S. cerevisiae mlh1 rad18 strain growth inhibition, hits give high values
# Procedure, shortened: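 Read-out is yeast growth inhibition, calculated against vehicle-only controls. The compound was applied to a strain engineered with DNA damage repair alterations.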
# [13] = NCI Yeast Anticancer Drug Screen. Data for the rad18 strain (AID 177); details: S. cerevisiae rad18 mutant growth inhibition, hits give high values
# Procedure, shortened: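 Growth of the mutant yeast strain after compound exposure, normalised to vehicle-only cultures.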
# [14] = NCI Yeast Anticancer Drug Screen. Data for the wt1 strain (AID 149);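 also: 0% = growth of vehicle-treated wt1 cultures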; details: S. cerevisiae wt1 strain (SPY 50644) growth inhibition, hits give high values
# Procedure, shortened: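 Measured: growth of wt1 yeast under compound versus vehicle treatment, reported as inhibition.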
# [15] = NCI Yeast Anticancer Drug Screen. Data for the cln2 rad14 strain (AID 165);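 also: 0% = growth equal to vehicle treated cultures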; details: S. cerevisiae cln2 rad14 strain, hits give high values
# Procedure, shortened: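 Compounds are applied to the cln2 rad14 yeast strain, and growth is then compared with that of vehicle-treated cultures to give inhibition.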
# [16] = NCI Yeast Anticancer Drug Screen. Data for the wt2 strain (AID 169);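 also: 0% = growth of vehicle-treated yeast cultures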; details: S. cerevisiae wt2 strain growth inhibition, hits give high values
# Procedure, shortened: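 This strain belongs to a panel of yeast strains with defined genetic alterations in DNA damage repair or cell cycle control. Compounds are applied, and growth inhibition is measured against vehicle-treated cultures.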
# [17] = at 5.0 µM (retest, dose inferred, filed as 0.5)
# [18] = at 50.0 µM (retest, dose inferred, filed as 5.0)
smiles,measurement,setting,value
CC[N+](CC)(CC)c1ccccc1,growth inhibition,[1]; at 1.2 µM,8% (inactive)
same,growth inhibition,[1]; at 3.7 µM,-7% (inactive)
same,growth inhibition,[1]; at 11.0 µM,0% (inactive)
same,growth inhibition,[1]; at 33.0 µM,-3% (inactive)
same,growth inhibition,[1]; at 100.0 µM,-6% (inactive)
same,growth inhibition,[2]; at 1.2 µM,-8% (inactive)
same,growth inhibition,[2]; at 3.7 µM,-14% (inactive)
same,growth inhibition,[2]; at 11.0 µM,-14% (inactive)
same,growth inhibition,[2]; at 33.0 µM,-22% (inactive)
same,growth inhibition,[2]; at 100.0 µM,-20% (inactive)
same,growth inhibition,[3]; at 1.2 µM,1% (inactive)
same,growth inhibition,[3]; at 3.7 µM,1% (inactive)
same,growth inhibition,[3]; at 11.0 µM,-6% (inactive)
same,growth inhibition,[3]; at 33.0 µM,8% (inactive)
same,growth inhibition,[3]; at 100.0 µM,-8% (inactive)
same,growth inhibition,[4]; at 1.2 µM,19% (inactive)
same,growth inhibition,[4]; at 3.7 µM,24% (inactive)
same,growth inhibition,[4]; [17],17% (inactive)
same,growth inhibition,[4]; at 11.0 µM,16% (inactive)
same,growth inhibition,[4]; at 33.0 µM,14% (inactive)
same,growth inhibition,[4]; [18],98% (active)
same,growth inhibition,[4]; at 50.0 µM,62.5% (inactive)
same,growth inhibition,[4]; at 100.0 µM,21% (inactive)
same,growth inhibition,[5]; at 1.2 µM,-5% (inactive)
same,growth inhibition,[5]; at 3.7 µM,-3% (inactive)
same,growth inhibition,[5]; [17],35% (inactive)
same,growth inhibition,[5]; at 11.0 µM,-8% (inactive)
same,growth inhibition,[5]; at 33.0 µM,1% (inactive)
same,growth inhibition,[5]; [18],98% (active)
same,growth inhibition,[5]; at 50.0 µM,-1.75% (inactive)
same,growth inhibition,[5]; at 100.0 µM,8% (inactive)
same,growth inhibition,[6]; at 1.2 µM,-28% (inactive)
same,growth inhibition,[6]; at 3.7 µM,-36% (inactive)
same,growth inhibition,[6]; at 11.0 µM,-34% (inactive)
same,growth inhibition,[6]; at 33.0 µM,-33% (inactive)
same,growth inhibition,[6]; at 100.0 µM,-25% (inactive)
same,growth inhibition,[7]; [17],-21% (inactive)
same,growth inhibition,[7]; [18],-13% (inactive)
same,growth inhibition,[7]; at 50.0 µM,39.8% (inactive)
same,growth inhibition,[8]; at 1.2 µM,16% (inactive)
same,growth inhibition,[8]; at 3.7 µM,5% (inactive)
same,growth inhibition,[8]; at 11.0 µM,8% (inactive)
same,growth inhibition,[8]; at 33.0 µM,-11% (inactive)
same,growth inhibition,[8]; at 100.0 µM,-8% (inactive)
same,growth inhibition,[9]; at 1.2 µM,16% (inactive)
same,growth inhibition,[9]; at 3.7 µM,15% (inactive)
same,growth inhibition,[9]; [17],31% (inactive)
same,growth inhibition,[9]; at 11.0 µM,15% (inactive)
same,growth inhibition,[9]; at 33.0 µM,19% (inactive)
same,growth inhibition,[9]; [18],26% (inactive)
same,growth inhibition,[9]; at 50.0 µM,75.5% (active)
same,growth inhibition,[9]; at 100.0 µM,11% (inactive)
same,growth inhibition,[10]; at 1.2 µM,-26% (inactive)
same,growth inhibition,[10]; at 3.7 µM,-46% (inactive)
same,growth inhibition,[10]; at 11.0 µM,-43% (inactive)
same,growth inhibition,[10]; at 33.0 µM,-43% (inactive)
same,growth inhibition,[10]; at 100.0 µM,-42% (inactive)
same,growth inhibition,[11]; at 1.2 µM,-15% (inactive)
same,growth inhibition,[11]; at 3.7 µM,-21% (inactive)
same,growth inhibition,[11]; at 11.0 µM,-22% (inactive)
same,growth inhibition,[11]; at 33.0 µM,-19% (inactive)
same,growth inhibition,[11]; at 100.0 µM,-23% (inactive)
same,growth inhibition,[12]; [17],30% (inactive)
same,growth inhibition,[12]; [18],99% (active)
same,growth inhibition,[12]; at 50.0 µM,26.2% (inactive)
same,growth inhibition,[13]; at 1.2 µM,3% (inactive)
same,growth inhibition,[13]; at 3.7 µM,10% (inactive)
same,growth inhibition,[13]; at 11.0 µM,6% (inactive)
same,growth inhibition,[13]; at 33.0 µM,3% (inactive)
same,growth inhibition,[13]; at 100.0 µM,10% (inactive)
CCCCOC(=O)Nc1ccc(C)c(NC(=O)OCCCC)c1,growth inhibition,[14]; at 1.2 µM,-6% (inactive)
same,growth inhibition,[14]; at 3.7 µM,-2% (inactive)
same,growth inhibition,[14]; at 11.0 µM,-7% (inactive)
same,growth inhibition,[14]; at 33.0 µM,46% (inactive)
same,growth inhibition,[14]; at 100.0 µM,12% (inactive)
same,growth inhibition,[2]; at 1.2 µM,2% (inactive)
same,growth inhibition,[2]; at 3.7 µM,5% (inactive)
same,growth inhibition,[2]; at 11.0 µM,27% (inactive)
same,growth inhibition,[2]; at 33.0 µM,36% (inactive)
same,growth inhibition,[2]; at 100.0 µM,44% (inactive)
same,growth inhibition,[4]; at 1.2 µM,-5% (inactive)
same,growth inhibition,[4]; at 3.7 µM,-3% (inactive)
same,growth inhibition,[4]; [17],3% (inactive)
same,growth inhibition,[4]; at 11.0 µM,9% (inactive)
same,growth inhibition,[4]; at 33.0 µM,19% (inactive)
same,growth inhibition,[4]; [18],78% (active)
same,growth inhibition,[4]; at 50.0 µM,89.9% (active)
same,growth inhibition,[4]; at 100.0 µM,42% (inactive)
same,growth inhibition,[5]; at 1.2 µM,-6% (inactive)
same,growth inhibition,[5]; at 3.7 µM,-11% (inactive)
same,growth inhibition,[5]; [17],-2% (inactive)
same,growth inhibition,[5]; at 11.0 µM,-6% (inactive)
same,growth inhibition,[5]; at 33.0 µM,7% (inactive)
same,growth inhibition,[5]; [18],69% (inactive)
same,growth inhibition,[5]; at 50.0 µM,94.3% (active)
same,growth inhibition,[5]; at 100.0 µM,22% (inactive)
same,growth inhibition,[6]; at 1.2 µM,-3% (inactive)
same,growth inhibition,[6]; at 3.7 µM,-3% (inactive)
same,growth inhibition,[6]; at 11.0 µM,2% (inactive)
same,growth inhibition,[6]; at 33.0 µM,11% (inactive)
same,growth inhibition,[6]; at 100.0 µM,15% (inactive)
same,growth inhibition,[8]; at 1.2 µM,-11% (inactive)
same,growth inhibition,[8]; at 3.7 µM,-19% (inactive)
same,growth inhibition,[8]; at 11.0 µM,11% (inactive)
same,growth inhibition,[8]; at 33.0 µM,31% (inactive)
same,growth inhibition,[8]; at 100.0 µM,38% (inactive)
same,growth inhibition,[15]; [17],-4% (inactive)
same,growth inhibition,[15]; [18],79% (active)
same,growth inhibition,[15]; at 50.0 µM,91.9% (active)
same,growth inhibition,[9]; at 1.2 µM,-8% (inactive)
same,growth inhibition,[9]; at 3.7 µM,-9% (inactive)
same,growth inhibition,[9]; [17],-2% (inactive)
same,growth inhibition,[9]; at 11.0 µM,-8% (inactive)
same,growth inhibition,[9]; at 33.0 µM,3% (inactive)
same,growth inhibition,[9]; [18],72% (active)
same,growth inhibition,[9]; at 50.0 µM,94.5% (active)
same,growth inhibition,[9]; at 100.0 µM,8% (inactive)
same,growth inhibition,[16]; at 1.2 µM,-4% (inactive)
same,growth inhibition,[16]; at 3.7 µM,-4% (inactive)
same,growth inhibition,[16]; at 11.0 µM,6% (inactive)
same,growth inhibition,[16]; at 33.0 µM,52% (inactive)
same,growth inhibition,[16]; at 100.0 µM,29% (inactive)
same,growth inhibition,[10]; at 1.2 µM,-8% (inactive)
same,growth inhibition,[10]; at 3.7 µM,-6% (inactive)
same,growth inhibition,[10]; at 11.0 µM,1% (inactive)
same,growth inhibition,[10]; at 33.0 µM,17% (inactive)
same,growth inhibition,[10]; at 100.0 µM,36% (inactive)
same,growth inhibition,[11]; at 1.2 µM,-4% (inactive)
same,growth inhibition,[11]; at 3.7 µM,-5% (inactive)
same,growth inhibition,[11]; at 11.0 µM,8% (inactive)
same,growth inhibition,[11]; at 33.0 µM,47% (inactive)
same,growth inhibition,[11]; at 100.0 µM,72% (active)
same,growth inhibition,[12]; [17],-1% (inactive)
same,growth inhibition,[12]; [18],84% (active)
same,growth inhibition,[12]; at 50.0 µM,94.5% (active)
same,growth inhibition,[13]; at 1.2 µM,-5% (inactive)
same,growth inhibition,[13]; at 3.7 µM,-8% (inactive)
same,growth inhibition,[13]; at 11.0 µM,12% (inactive)
same,growth inhibition,[13]; at 33.0 µM,31% (inactive)
same,growth inhibition,[13]; at 100.0 µM,50% (inactive)
